Test results: PubChem BioAssay (NCI)
Compounds without any hit were thinned out: in the full panel of roughly 79,000, 15% have a hit. Calls of active or inactive are those of the source. No stated cut-off is given here; in the data, active means growth inhibition above about 70%; inactive means the rest.

What was measured:
[1] = NCI Yeast Anticancer Drug Screen. Data for the rad52 strain (AID 147);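 further: 0% = growth of vehicle-treated control cultures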; conditions: S. cerevisiae rad52 mutant growth inhibition, active compounds read high
Outline: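 The repair-mutant yeast strain was incubated with compounds, then growth was read and inhibition derived relative to vehicle.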

[2] = NCI Yeast Anticancer Drug Screen. Data for the wt1 strain (AID 149);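 further: 0% = growth of vehicle-treated wt1 cultures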; conditions: S. cerevisiae wt1 strain (SPY 50644) growth inhibition, active compounds read high
Outline: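 Using yeast strain wt1, compound-induced growth inhibition was determined against vehicle-treated cultures.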

[3] = NCI Yeast Anticancer Drug Screen. Data for the rad50EPP+ strain (AID 151);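 further: 0% = growth of vehicle-treated control cultures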; conditions: S. cerevisiae rad50 mutant strain, active compounds read high
Outline: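 Vehicle-normalised growth inhibition; rad50EPP+ yeast strain, altered in DNA damage repair, compound-treated.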

[4] = NCI Yeast Anticancer Drug Screen. Data for the mgt1 strain (AID 153); conditions: S. cerevisiae mgt1 mutant growth inhibition, active compounds read high
Outline: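 Vehicle-normalized growth inhibition is determined in mgt1 yeast, a strain selected for a defined alteration in DNA repair or cell cycle control.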

[5] = NCI Yeast Anticancer Drug Screen. Data for the rad50 strain (AID 155);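 further: 0% = growth of vehicle-only cultures of the same strain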; conditions: S. cerevisiae rad50 strain growth inhibition, active compounds read high
Outline: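 Relative growth inhibition (compound vs vehicle) was measured in yeast with a defined repair-gene alteration.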

[6] = NCI Yeast Anticancer Drug Screen. Data for the mec2-1 strain (AID 157); conditions: S. cerevisiae mec2-1 strain, active compounds read high
Outline: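 Mutant yeast (mec2-1) grown with compound; growth inhibition relative to vehicle control reported.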

[7] = NCI Yeast Anticancer Drug Screen. Data for the rad14 strain (AID 159);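 further: 0% = growth of vehicle-treated control cultures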; conditions: S. cerevisiae rad14 strain growth inhibition, active compounds read high
Outline: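 Screen for anticancer potential: a yeast strain altered in DNA damage repair is grown with compound, and reduced growth is quantified against vehicle controls.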

[8] = NCI Yeast Anticancer Drug Screen. Data for the sgs1 mgt1 strain (AID 161);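 further: 0% = growth of cultures given vehicle only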; conditions: S. cerevisiae sgs1 mgt1 strain, active compounds read high
Outline: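 Percent growth inhibition was derived by comparing compound-exposed mutant yeast with vehicle-exposed cultures. The strain carries alterations in DNA damage repair.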

[9] = NCI Yeast Anticancer Drug Screen. Data for the CLN2oe strain (AID 163);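 further: 0% = growth of vehicle-only control cultures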; conditions: S. cerevisiae CLN2oe strain, active compounds read high
Outline: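 Compounds are applied to yeast harbouring a defined cell-cycle control change; reduced growth compared with vehicle-treated controls gives the value.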

[10] = NCI Yeast Anticancer Drug Screen. Data for the cln2 rad14 strain (AID 165);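 further: 0% = growth equal to vehicle treated cultures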; conditions: S. cerevisiae cln2 rad14 strain, active compounds read high
Outline: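 Readout is yeast growth inhibition versus vehicle-treated controls, using a strain with cln2 and rad14 alterations exposed to compound.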

[11] = NCI Yeast Anticancer Drug Screen. Data for the bub3 strain (AID 167); conditions: S. cerevisiae bub3 mutant strain, active compounds read high
Outline: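 Screening used yeast with an engineered genetic alteration affecting cell cycle control. Compound-exposed cultures were compared with vehicle cultures, and reduced growth was taken as inhibition.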

[12] = NCI Yeast Anticancer Drug Screen. Data for the wt2 strain (AID 169);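 further: 0% = growth of vehicle-treated yeast cultures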; conditions: S. cerevisiae wt2 strain growth inhibition, active compounds read high
Outline: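 Against vehicle-treated controls, the growth of yeast exposed to each compound was compared, and the inhibition was recorded.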

[13] = NCI Yeast Anticancer Drug Screen. Data for the mlh1 strain (AID 171);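 further: 0% = growth of vehicle-treated control cultures of the same strain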; conditions: S. cerevisiae mlh1 strain growth inhibition, active compounds read high
Outline: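 Measured: yeast growth. Reference: vehicle-treated controls. Organism: strain with a defined alteration affecting DNA damage repair or cell cycle control, treated with compound.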

[14] = NCI Yeast Anticancer Drug Screen. Data for the sgs1 strain (AID 173);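 further: 0% = growth of vehicle-only control cultures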; conditions: S. cerevisiae sgs1 mutant, active compounds read high
Outline: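 Each compound was added to cultures of the altered yeast strain. Growth was recorded, and inhibition was derived by comparison with vehicle controls.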

[15] = NCI Yeast Anticancer Drug Screen. Data for the mlh1 rad18 strain (AID 175); conditions: S. cerevisiae mlh1 rad18 strain growth inhibition, active compounds read high
Outline: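 Genetically defined yeast (DNA repair-deficient) exposed to compounds; growth inhibition determined relative to vehicle.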

[16] = NCI Yeast Anticancer Drug Screen. Data for the rad18 strain (AID 177); conditions: S. cerevisiae rad18 mutant growth inhibition, active compounds read high
Outline: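 Vehicle-treated cultures served as the baseline for scoring compound-induced growth inhibition in DNA-repair-mutant yeast.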

[17] = at 5.0 µM (retest, dose inferred, filed as 0.5)
[18] = at 50.0 µM (retest, dose inferred, filed as 5.0)

Measured: growth inhibition

CCCN(CCC)CC(O)c1cc(-c2ccc(Cl)cc2)nc2c(C)c(Cl)ccc12 (stereo unspecified)
active: [1]; at 11.0 µM 98% | [1]; at 33.0 µM 96% | [1]; at 100.0 µM 93% | [2]; at 11.0 µM 98% | [2]; at 33.0 µM 98% | [2]; at 100.0 µM 97% | [3]; at 11.0 µM 85% | [3]; at 33.0 µM 96% | [3]; at 100.0 µM 96% | [4]; at 11.0 µM 99% | [4]; at 33.0 µM 98% | [4]; at 100.0 µM 96% | [5]; at 11.0 µM 98% | [5]; at 33.0 µM 96% | [5]; [18] 95% | [5]; at 50.0 µM 98.4% | [5]; at 100.0 µM 93% | [6]; at 11.0 µM 99% | [6]; at 33.0 µM 98% | [6]; [18] 98% | [6]; at 50.0 µM 98.9% | [6]; at 100.0 µM 96% | [7]; at 11.0 µM 99% | [7]; at 33.0 µM 98% | [7]; at 100.0 µM 97% | [8]; [18] 97% | [8]; at 50.0 µM 98.5% | [9]; at 11.0 µM 97% | [9]; at 33.0 µM 98% | [9]; at 100.0 µM 94% | [10]; [18] 93% | [10]; at 50.0 µM 97.6% | [11]; at 11.0 µM 99% | [11]; at 33.0 µM 97% | [11]; [18] 96% | [11]; at 50.0 µM 97.4% | [11]; at 100.0 µM 94% | [12]; at 11.0 µM 99% | [12]; at 33.0 µM 97% | [12]; at 100.0 µM 96% | [13]; at 11.0 µM 99% | [13]; at 33.0 µM 98% | [13]; at 100.0 µM 95% | [14]; at 11.0 µM 98% | [14]; at 33.0 µM 97% | [14]; at 100.0 µM 95% | [15]; [18] 96% | [15]; at 50.0 µM 98.7% | [16]; at 11.0 µM 98% | [16]; at 33.0 µM 96% | [16]; at 100.0 µM 94%
inactive: [1]; at 1.2 µM -2% | [1]; at 3.7 µM 2% | [2]; at 1.2 µM -1% | [2]; at 3.7 µM -3% | [3]; at 1.2 µM -2% | [3]; at 3.7 µM 1% | [4]; at 1.2 µM -2% | [4]; at 3.7 µM -3% | [5]; at 1.2 µM -3% | [5]; at 3.7 µM 7% | [5]; [17] 34% | [6]; at 1.2 µM -6% | [6]; at 3.7 µM -8% | [6]; [17] 9% | [7]; at 1.2 µM -2% | [7]; at 3.7 µM 13% | [8]; [17] 36% | [9]; at 1.2 µM -3% | [9]; at 3.7 µM -3% | [10]; [17] 9% | [11]; at 1.2 µM -5% | [11]; at 3.7 µM -6% | [11]; [17] 6% | [12]; at 1.2 µM -3% | [12]; at 3.7 µM -7% | [13]; at 1.2 µM -3% | [13]; at 3.7 µM -2% | [14]; at 1.2 µM -2% | [14]; at 3.7 µM 3% | [15]; [17] 27% | [16]; at 1.2 µM -4% | [16]; at 3.7 µM -5%

Cc1ccc(S(=O)(=O)NCCSS(=O)(=O)c2ccc(C)cc2)cc1
inactive: [1]; at 1.2 µM 18% | [1]; at 3.7 µM 31% | [1]; at 11.0 µM 38% | [2]; at 1.2 µM 6% | [2]; at 3.7 µM 8% | [2]; at 11.0 µM 28% | [3]; at 1.2 µM -14% | [3]; at 3.7 µM 6% | [3]; at 11.0 µM 64% | [4]; at 1.2 µM -13% | [4]; at 3.7 µM -8% | [4]; at 11.0 µM 3% | [5]; at 1.2 µM 9% | [5]; at 3.7 µM 6% | [5]; [17] 36% | [5]; at 11.0 µM 17% | [6]; at 1.2 µM -2% | [6]; at 3.7 µM -13% | [6]; [17] -24% | [6]; at 11.0 µM 7% | [7]; at 1.2 µM -10% | [7]; at 3.7 µM -15% | [7]; at 11.0 µM -6% | [8]; [17] 7% | [9]; at 1.2 µM -29% | [9]; at 3.7 µM -16% | [9]; at 11.0 µM -6% | [10]; [17] 20% | [11]; at 1.2 µM -14% | [11]; at 3.7 µM -29% | [11]; [17] 30% | [11]; at 11.0 µM -4% | [12]; at 1.2 µM -14% | [12]; at 3.7 µM -17% | [12]; at 11.0 µM -1% | [13]; at 1.2 µM -27% | [13]; at 3.7 µM -34% | [13]; at 11.0 µM -14% | [14]; at 1.2 µM 20% | [14]; at 3.7 µM 21% | [14]; at 11.0 µM 45% | [15]; [17] 10% | [16]; at 1.2 µM -2% | [16]; at 3.7 µM 6% | [16]; at 11.0 µM 12%
active: [1]; at 33.0 µM 98% | [1]; at 100.0 µM 95% | [2]; at 33.0 µM 99% | [2]; at 100.0 µM 95% | [3]; at 33.0 µM 91% | [3]; at 100.0 µM 96% | [4]; at 33.0 µM 98% | [4]; at 100.0 µM 94% | [5]; at 33.0 µM 98% | [5]; [18] 95% | [5]; at 50.0 µM 88.7% | [5]; at 100.0 µM 93% | [6]; at 33.0 µM 98% | [6]; [18] 96% | [6]; at 50.0 µM 93% | [6]; at 100.0 µM 96% | [7]; at 33.0 µM 98% | [7]; at 100.0 µM 92% | [8]; [18] 95% | [8]; at 50.0 µM 91% | [9]; at 33.0 µM 96% | [9]; at 100.0 µM 93% | [10]; [18] 96% | [10]; at 50.0 µM 87.2% | [11]; at 33.0 µM 98% | [11]; [18] 97% | [11]; at 50.0 µM 88.8% | [11]; at 100.0 µM 94% | [12]; at 33.0 µM 97% | [12]; at 100.0 µM 94% | [13]; at 33.0 µM 98% | [13]; at 100.0 µM 94% | [14]; at 33.0 µM 99% | [14]; at 100.0 µM 96% | [15]; [18] 95% | [15]; at 50.0 µM 88.7% | [16]; at 33.0 µM 99% | [16]; at 100.0 µM 94%
